From PubChem BioAssay (EPA / NIEHS)
Active and inactive are the calls of the source. Rule for the calls: active = hit-call score of the fitted dose curve at least 0.9, where 1 is the maximum; inactive = score below 0.9.

Read-out: TIMP metallopeptidase inhibitor 1 (TIMP1), TIMP1 (gene 7076)
Assay: BSK_hDFCGF_TIMP1: BioMAP Diversity Plus: hDFCGF Assay for TIMP metallopeptidase inhibitor 1 (TIMP1) Biomarker Activity (AID 2283062)
Details: primary human foreskin fibroblasts; actives raise or lower the signal
Method: BSK_hDFCGF is a cell-based, multiplexed-readout assay that uses foreskin fibroblast, a human skin primary cell, with measurements taken at 24 hours after chemical dosing in a 96-well plate.BSK_hDFCGF_TIMP1 is an assay component measured in the BSK_hDFCGF assay. It measures TIMP-1 antibody related to regulation of gene expression using ELISA technology.Data from the assay component BSK_hDFCGF_TIMP1 was analyzed into 1 assay endpoint. This assay endpoint, BSK_hDFCGF_TIMP1, was analyzed with bidirectional fitting relative to DMSO as the negative control and baseline of activity. Using a type of binding reporter, gain or loss-of-signal activity can be used to understand changes in the signaling as they relate to the gene TIMP1. Furthermore, this assay endpoint can be referred to as a primary readout, because this assay has produced multiple assay endpoints where this one serves a signaling function. To generalize the intended target to other relatable targets, this assay endpoint is annotated to the protease inhibitor intended target family, where the subfamily is metalloproteinase inhibitor.
The levels of cell surface (or secreted, indicated by the prefix "s") biomarker endpoints were measured by ELISA. Overt cytotoxicity to cells in confluent adherent cultures (all systems other than the BT system) was assessed by measuring total protein levels using sulforhodamine B (SRB) staining in parallel cultures at the time of biomarker measurements, indicated as SRB endpoints. For proliferation assays for adherent cell types, individual cell types are cultured at sub-confluence and relative cell numbers quantified by SRB staining at time points optimized for each system (48 h: 3C and CASM3C systems; 72 h: BT and HDF3CGF systems; 96 h: SAg system). SRB was performed by staining cells with 0.1% SRB after fixation with 10% TCA and reading wells at 560 nm.Viability and proliferation of PBMC (T cells) was quantified by Alamar Blue reduction for the SAg and BT systems. For PBMC viability (referred to as PBMC Cytotoxicity within the assay endpoint names), cells were plated (75,000/well in a 96-well plate) and then chemical samples added for 1 h before addition of activators, SEB and TSST-1 (20 ng/mL final concentration each). Cells were incubated for 90 h. Then, Alamar Blue (20 uL/well) (Invitrogen, Cat DAL1100) was added for 6 h, and the plates were read with a fluorescence microplate reader at 546/580 nm (excitation/emission). For PBMC proliferation, cells were plated and activated as above but incubated for only 16 h prior to addition of Alamar Blue. Plates were read after 6 h.

| Compound | outcome | AC50 |
| --- | --- | --- |
| Cc1nc(-c2ccc3c(c2)CCN(CCC2CCC(NC(=O)/C=C/c4ccc(F)cc4)CC2)CC3)no1 (stereo not given) | inactive |  |
| CCCCCCCCCCCCCCCCCC(=O)O | inactive |  |
| Cc1cccc(C)c1O | inactive |  |
| CCCCCCCC=O | inactive |  |
| NS(=O)(=O)c1cc2c(cc1Cl)NCNS2(=O)=O | inactive |  |
| CN[C@H]1CC[C@@H](c2ccc(Cl)c(Cl)c2)c2ccc(S(N)(=O)=O)cc21 |  | 31.4 µM (active) |
| NCC1(Cc2noc(=O)[nH]2)CCCCC1 | inactive |  |
| COCCOC[C@H](CC1(C(=O)NC2CCC(C(=O)O)CC2)CCCC1)C(=O)Oc1ccc2c(c1)CCC2 (stereo not given in full) | inactive |  |
| O=c1[nH]cc(F)c(=O)[nH]1 | inactive |  |
| Clc1cc(Cl)c(Cl)cc1Cl | inactive |  |
| C[Si]1(C)O[Si](C)(C)O[Si](C)(C)O[Si](C)(C)O1 | inactive |  |
| Cc1nc(C)nc(N2C[C@@H](C)N(c3ccnc([C@@H](C)O)n3)[C@@H](C)C2)n1 | inactive |  |
| CCCCCCCCCCO | inactive |  |
| CCCCc1ccc2c(n1)[C@@H](c1ccc(OC)cc1C[C@H](C)C(=O)O)[C@H](C(=O)O)[C@H]2c1ccc2c(c1)OCO2 | inactive |  |
| CCc1c(C(=O)NN2CCCCC2)nn(-c2ccc(Cl)cc2Cl)c1-c1ccc(Br)cc1 |  | 3.54 µM (active) |
| CNCc1cc(F)ccc1Oc1ccc(Cl)c(Cl)c1 | inactive |  |
| O=C(O)CCCCC(=O)O | inactive |  |
| COc1cc(C=O)ccc1O | inactive |  |
| Nc1nc(N)c2nc(CNc3ccc(C(=O)N[C@@H](CCC(=O)O)C(=O)O)cc3)cnc2n1 | inactive |  |
| Oc1ccc2c(c1)OC[C@@H](N1CCC(O)(c3ccc(F)cc3)CC1)[C@H]2O | inactive |  |

| Compound | outcome | AC50 |
| --- | --- | --- |
| O=[N+]([O-])C(CO)(CO)CO | inactive |  |
| Oc1ccc2ccccc2c1N=Nc1ccccc1 | inactive |  |
| CC1(C)NC(=O)NC1=O | inactive |  |
| COc1ccc(C)cc1N | inactive |  |
| NC(=O)Cn1c(=O)cc(CCN2CCN(c3nccc4sccc34)CC2)c2ccc(F)cc21 | inactive |  |
| CCCc1cc(=O)[nH]c(=S)[nH]1 | inactive |  |
| COc1cc(-c2nc(NC(=O)c3cc4cc(C)cc(C)c4n3CC(=O)O)sc2CCC2CCCCC2)c(OC)cc1Cl |  | 0.48 µM (active) |
| Cc1ccc(C)c(O)c1C | inactive |  |
| Cc1ccc(Cl)cc1 | inactive |  |
| Cc1ccc2ncccc2c1 | inactive |  |
| CCOC(=O)C(C)(C)Oc1ccc(Cl)cc1 | inactive |  |
| Cc1cc(NC(=O)C(=O)O)cc(C)c1Oc1ccc(O)c2c1CCC2 | inactive |  |
| c1cc(-c2ccncc2)ccn1 | inactive |  |
| CCCCCCCCCCCCCCCC | inactive |  |
| CC(=O)OCCOCCOCCOC(C)=O | inactive |  |
| CCNc1cccc(C)c1 | inactive |  |
| CC(=O)C(C)=CC1C(C)=CCCC1(C)C (stereo not given) | inactive |  |
| CC(=O)Oc1ccccc1C(=O)O | inactive |  |
| Cc1ccc(C)c(C)c1 | inactive |  |
| C[C@]12C=CC(=O)C=C1CC[C@@H]1[C@@H]2C(=O)C[C@@]2(C)[C@H]1CC[C@]2(O)C(=O)CO | inactive |  |
